From PubChem BioAssay (EPA / NIEHS) come the findings set out here.

Read-out in assay [1]: Interferon-inducible T-cell alpha chemoattractant (ITAC), CXCL11 (gene 6373)
Put plainly: BSK_BE3C_ITAC: BioMAP Diversity Plus: BE3C Assay for Interferon-inducible T-cell alpha chemoattractant (ITAC) Biomarker Activity (AID 2284279). As to conditions: primary human bronchial epithelial cells. Put shortly: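 The assay measures I-TAC levels by ELISA in human primary bronchial epithelial cell cultures 24 hours after chemical treatment. Values reflect signal increase over the DMSO baseline.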

Read-out in assay [2]: Interleukin-8 (IL8), CXCL8 (gene 3576)
In words: BSK_BE3C_IL8: BioMAP Diversity Plus: BE3C Assay for Interleukin-8 (IL8) Biomarker Activity (AID 2284280). Particulars: primary human bronchial epithelial cells. The method, boiled down:
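IL-8 signal gain, normalised to DMSO vehicle, was scored after a 24 h chemical exposure of primary human bronchial epithelial cells, with detection by ELISA.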

Read-out in assay [3]: Epidermal growth factor receptor (EGFR), EGFR (gene 1956)
In words: BSK_BE3C_EGFR: BioMAP Diversity Plus: BE3C Assay for Epidermal growth factor receptor (EGFR) Biomarker Activity (AID 2284281). As to conditions: primary human bronchial epithelial cells. Put shortly:
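Compound is added to human bronchial epithelial cells, cells incubate 24 h, then EGFR is detected by ELISA. Values reflect positive-direction fitting relative to DMSO.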

Read-out in a further assay: KRT18 (gene 3875)
Put plainly: BSK_BE3C_Keratin818: BioMAP Diversity Plus: BE3C Assay for Keratin 818 Biomarker Activity (AID 2284282). Particulars: primary human bronchial epithelial cells. The method, boiled down:
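BE3C: human bronchial epithelial primary cells, 24 h exposure, Keratin 8/18 ELISA; DMSO = negative control/baseline; cytotoxicity by parallel SRB stain (0.1% SRB after 10% TCA fixation, 560 nm).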

Read-out in assay [4]: Matrix Metallopeptidase 9 (MMP9), MMP9 (gene 4318)
Put plainly: BSK_BE3C_MMP9: BioMAP Diversity Plus: BE3C Assay for Matrix Metallopeptidase 9 (MMP9) Biomarker Activity (AID 2284283). As to conditions: primary human bronchial epithelial cells. The method, boiled down: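 BE3C, human bronchial epithelial primary cells; 24 h post-dose; MMP-9 by ELISA; positive fit vs DMSO; SRB (0.1%, TCA-fixed, 560 nm) parallel cytotox.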

Read-out in assay [5]: Plasminogen activator inhibitor-1 (PAI1), SERPINE1 (gene 5054)
Put plainly: BSK_CASM3C_PAI1: BioMAP Diversity Plus: CASM3C Assay for Plasminogen activator inhibitor-1 (PAI1) Biomarker Activity (AID 2284284).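 Also: PAI-1 protein level measured by ELISA 24 h after dosing.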 As to conditions: primary human coronary artery smooth muscle cells.

Read-out in assay [6]: Monocyte Chemoattractant Protein-1 (MCP1), CCL2 (gene 6347)
Put plainly: BSK_hDFCGF_MCP1: BioMAP Diversity Plus: hDFCGF Assay for Monocyte Chemoattractant Protein-1 (MCP1) Biomarker Activity (AID 2284285). As to conditions: primary human foreskin fibroblasts. Put shortly: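 Human foreskin fibroblasts (hDFCGF system) were exposed to compound and secreted MCP-1 was measured by ELISA after 24 hours. Activity was fitted relative to DMSO. Cytotoxicity was checked by SRB total-protein staining in parallel cultures.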

Read-out in assay [7]: Intercellular Adhesion Molecule 1 (ICAM1), ICAM1 (gene 3383)
In words: BSK_hDFCGF_ICAM1: BioMAP Diversity Plus: hDFCGF Assay for Intercellular Adhesion Molecule 1 (ICAM1) Biomarker Activity (AID 2284287). Particulars: primary human foreskin fibroblasts. Put shortly: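 Primary human foreskin fibroblasts (hDFCGF system) dosed with chemical; ICAM-1 quantified by ELISA at 24 h relative to DMSO. Parallel SRB total-protein staining to assess overt cytotoxicity.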

Read-out in assay [8]: TIMP metallopeptidase inhibitor 2 (TIMP2), TIMP2 (gene 7077)
Put plainly: BSK_hDFCGF_TIMP2: BioMAP Diversity Plus: hDFCGF Assay for TIMP metallopeptidase inhibitor 2 (TIMP2) Biomarker Activity (AID 2284289). As to conditions: primary human foreskin fibroblasts. The method, boiled down:
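Primary human foreskin fibroblasts in the hDFCGF system, dosed for 24 h; TIMP-2 level measured by ELISA, fitted in the positive direction against DMSO; cytotoxicity checked in parallel by sulforhodamine B total protein staining.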

Read-out in assay [9]: Thrombomodulin, THBD (gene 7056)
Put plainly: BSK_LPS_Thrombomodulin: BioMAP Diversity Plus: LPS Assay for Thrombomodulin Biomarker Activity (AID 2284296). Particulars: primary human HUVEC with PBMC. Put shortly: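 Human umbilical vein endothelial cells co-cultured with PBMC and stimulated with LPS; cell-surface thrombomodulin measured by ELISA 24 hours after compound. Gain or loss versus DMSO; cytotoxicity checked by SRB staining in parallel cultures.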

Read-out in another assay: CD69, CD69 (gene 969)
Put plainly: BSK_LPS_CD69: BioMAP Diversity Plus: LPS Assay for CD69 Biomarker Activity (AID 2284303). As to conditions: primary human HUVEC with PBMC. The method, boiled down: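 Human umbilical vein endothelial cells co-cultured with PBMC under LPS stimulation, chemical exposure 24 h; cell-surface CD69 measured by ELISA and fitted in the positive direction versus DMSO.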

Assay [10] in a line: IUF_NPC2c_oligodendrocyte_migration_120hr: Leibniz Research Institute for Environmental Medicine (IUF) 120-hour Neural Progenitor Cell Migration Assay for Oligodendrocyte Migration (NPC2c) (AID 2284297). The method, boiled down: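 Read-out is the mean distance of O4-positive oligodendrocytes from the sphere core edge at 120 h, normalized to radial glia migration and fitted in the gain direction against DMSO. Spheres of primary human neural progenitors differentiated on laminin under continuous compound exposure.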

A short description of assay [11]: IUF_NPC2a_radial_glia_migration_120hr: Leibniz Research Institute for Environmental Medicine (IUF) 120-hour Neural Progenitor Cell Migration Assay for Radial Glia Migration (NPC2a) (AID 2284298). The method, boiled down: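 Readout: distance in um from sphere core edge to migration-area edge, derived from Hoechst nuclei density with a threshold-defined polynomial boundary. Spheres: hNPC, GW 16-19, 0.3 mm, on PDL/laminin; exposure 5 days; DMSO is baseline.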

A short description of assay [12]: IUF_NPC2a_radial_glia_migration_72hr: Leibniz Research Institute for Environmental Medicine (IUF) 72-hour Neural Progenitor Cell Migration Assay for Radial Glia Migration (NPC2a) (AID 2284299). Put shortly: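 Migration out of plated human neural progenitor spheres is scored at 72 h as the distance in um from the sphere core edge to the edge of the migration area. Values are the mean of four manual measurements per well, normalised to DMSO.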

Assay [13] can be described thus: IUF_NPC2b_neuronal_migration_120hr: Leibniz Research Institute for Environmental Medicine (IUF) 120-hour Neural Progenitor Cell Migration Assay for Neuron Migration (NPC2b) (AID 2284300). Put shortly:
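Read-out is mean distance from sphere edge to each TUBB3-positive neuron at 120 h, expressed relative to radial glia migration distance and to DMSO baseline. Single 0.3 mm human NPC spheres differentiated on laminin under continuous compound exposure.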

A short description of assay [14]: IUF_NPC3_neuronal_differentiation_120hr: Leibniz Research Institute for Environmental Medicine (IUF) 120-hour Neuronal Differentiation Assay (NPC3) (AID 2284301). The method, boiled down: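 Single 0.3 mm neurospheres from human fetal cortex were plated in differentiation medium containing test compound. Medium was half-replaced on day 3. After 120 h cells were fixed, immunostained and imaged, and neuronal fraction was scored against DMSO control.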

Assay [15] is described as follows: IUF_NPC4_neurite_length_120hr: Leibniz Research Institute for Environmental Medicine (IUF) 120-hour Neuronal Morphology Assay for Neurite Length (NPC4) (AID 2284302). The method, boiled down:
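Read-out is mean neurite length in µm of TUBB3-positive neurons, skeletonized from high-content fluorescence images after 120 h. Single 0.3 mm primary human neural progenitor spheres differentiated on poly-D-lysine/laminin under continuous compound exposure; DMSO was baseline.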

Assay [16] can be described thus: IUF_NPC5_oligodendrocyte_differentiation_120hr: Leibniz Research Institute for Environmental Medicine (IUF) 120-hour Oligodendrocyte Differentiation Assay (NPC5) (AID 2284304; active = hit-call score of the fitted dose curve at least 0.9, where 1 is the maximum;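 also: primary human fetal neural progenitor spheres plated to migrate and differentiate; share of O4-positive cells among Hoechst nuclei found by CNN image analysis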). The method, boiled down:
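Oligodendrocyte differentiation was scored after 120 h as the O4-positive share of Hoechst-stained nuclei across the neurosphere migration area, using a trained convolutional neural network on high-content fluorescence images. Human fetal neural progenitor spheres were dosed from day 0, normalised to DMSO.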

Assay [17] can be described thus: IUF_NPC2-5_cytotoxicity_72hr: Cytotoxicity Assessment at 72 hours in the Leibniz Research Institute for Environmental Medicine (IUF) Neural Progenitor Cell Migration and Differentiation Assay for Cytotoxicity (NPC2-5) (AID 2284306; active = hit-call score of the fitted dose curve at least 0.9, where 1 is the maximum;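 also: LDH release into supernatant measured by resorufin fluorescence marking membrane damage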). Put shortly: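 Membrane integrity loss was scored from fluorescence (RFU) of resorufin generated by LDH in culture supernatant, 72 h after dosing. Differentiating human progenitor spheres received seven serial compound concentrations alongside a solvent control.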

“And” between values parts separate entries of the source, which are not always exact repeats. Equal values may be shown once. Results filed as inconclusive are left out. Some structures have more than one record in an assay (separate samples or runs), and their calls can disagree. The source made the active and inactive calls. The calls were made as follows, unless noted: active = hit-call score of the fitted dose curve at least 0.9, where 1 is the maximum; inactive = score below 0.9.

In the case of `Nc1ccc(N)c(Cl)c1`, the result (in assay [1]; in assay [2]; in assay [3]; in the assay with KRT18 (gene 3875); in assay [5]; in [7]) was inactive. Also, the outcome in assay [9] was inactive. In addition, the half-maximal activity concentration (AC50) (as a rule, the midpoint of the concentration-response curve, whichever way the signal moves) was 5.71 µM (active) in assay [2]; 15.2 µM (active) and 7.82 µM (active) in [4]; 28.9 µM (active) in [6]; 28.1 µM (active) and 28.9 µM (active) in assay [8]; 4.71 µM (active) and 1.81 µM (active) in the assay with CD69, CD69 (gene 969).
Take `C=C[Si](OC(C)=O)(OC(C)=O)OC(C)=O`: the outcome (in [1]; in assay [2]; in assay [3]; with KRT18 (gene 3875); in assay [4]; in assay [5]) was inactive. The outcome was “inactive” in assay [6]; “inactive” in assay [7]; “inactive” in [8]; “inactive” in assay [9]; “inactive” with CD69, CD69 (gene 969).
For the compound `CO[Si](OC)(OC)c1ccccc1`, the result (in [1]; in [2]; in assay [3]; with KRT18 (gene 3875); in assay [4]; in [5]) was inactive. The outcome is “inactive” in assay [6]; “inactive” in assay [7]; “inactive” in assay [8]; “inactive” in assay [9]; “inactive” with CD69, CD69 (gene 969).
`O=C(c1ccc(O)cc1)c1ccc(O)cc1O`: the outcome (in [1]; in assay [2]; in [3]; with KRT18 (gene 3875); in [5]; in assay [6]) was inactive. The outcome is “inactive” in assay [7]; “inactive” in assay [8]; “inactive” in assay [9]; “inactive” with CD69, CD69 (gene 969). In addition, the AC50 in assay [4] is 20 µM (active) and 9.6 µM (active).
Turning to `CCCCC(CC)COCC1CO1` (centres undefined), the result (in assay [1]; in assay [2]; in assay [3]; with KRT18 (gene 3875); in assay [4]; in assay [5]) was inactive. Moreover, the outcome in assay [6] was “inactive”; in [7], “inactive”; in [8] it was “inactive”; in [9] it was “inactive”; with CD69, CD69 (gene 969) it was “inactive”.
As to `CC1(C)S[C@@H]2[C@H](NC(=O)COc3ccccc3)C(=O)N2[C@H]1C(=O)O`, the compound was classed as inactive in assay [10], in assay [11], in [12], in assay [13], in [14] and in [15]. The compound was called inactive in [16] and in assay [17].
